Laboratory results: PubChem BioAssay (NCI)
This is part of a sample that, as a whole, favours compounds with a hit. Of some 83,000 tested, about 20% had one in any assay.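 48-hour exposure, single concentration, 96-well plates; percent growth endpoint where 0 means no net growth. Active: below 10.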 Unmarked numbers belong to inactive results. Calls of active or inactive are those of the source.

How the values were obtained:
Test in all cases: NCI-60 one-dose screen, 48 h (100 = growth as untreated, 0 = no growth, -100 = all killed)
Details in all cases: 10 µM unless noted
SNB-75 CNS = test system: SNB-75 CNS
SNB-19 CNS = test system: SNB-19 CNS
PC-3 prostate = test system: PC-3 prostate
SK-MEL-5 melanoma = test system: SK-MEL-5 melanoma
UACC-62 melanoma = test system: UACC-62 melanoma
SK-MEL-28 melanoma = test system: SK-MEL-28 melanoma
SN12C renal = test system: SN12C renal
UO-31 renal = test system: UO-31 renal
TK-10 renal = test system: TK-10 renal
ACHN renal = test system: ACHN renal
CAKI-1 renal = test system: CAKI-1 renal
A498 renal = test system: A498 renal
MOLT-4 leukemia = test system: MOLT-4 leukemia
SR leukemia = test system: SR leukemia
LOX IMVI melanoma = test system: LOX IMVI melanoma
SK-MEL-2 melanoma = test system: SK-MEL-2 melanoma
EKVX NSCLC = test system: EKVX NSCLC
CCRF-CEM leukemia = test system: CCRF-CEM leukemia
U251 CNS = test system: U251 CNS

## C[C@]12CC[C@@H]3c4ccc(O)cc4CC[C@H]3[C@@H]1CC[C@@H]2NS(=O)(=O)c1cccc(Br)c1
SNB-75 CNS
  growth: 72.7%
SNB-19 CNS
  growth: 95.2%
PC-3 prostate
  growth: 38.7%
SK-MEL-5 melanoma
  growth: 61.3%
UACC-62 melanoma
  growth: 70%
SK-MEL-28 melanoma
  growth: 88.3%
SN12C renal
  growth: 69.8%
UO-31 renal
  growth: 36.3%
TK-10 renal
  growth: 75.4%
ACHN renal
  growth: 58.9%
CAKI-1 renal
  growth: 62.9%
A498 renal
  growth: 65%
MOLT-4 leukemia
  growth: 36.3%
SR leukemia
  growth: 27.1%

## CCC(O)C(C)(C)C (stereo not given)
SNB-75 CNS
  growth: 108%
SNB-19 CNS
  growth: 109%
PC-3 prostate
  growth: 108%
SK-MEL-5 melanoma
  growth: 113%
UACC-62 melanoma
  growth: 104%
LOX IMVI melanoma
  growth: 93%
SK-MEL-28 melanoma
  growth: 121%
SK-MEL-2 melanoma
  growth: 129%
EKVX NSCLC
  growth: 99%
SN12C renal
  growth: 101%
UO-31 renal
  growth: 101%
ACHN renal
  growth: 110%
CAKI-1 renal
  growth: 94.3%
A498 renal
  growth: 96.3%
CCRF-CEM leukemia
  growth: 116%
MOLT-4 leukemia
  growth: 111%
SR leukemia
  growth: 110%

## O=C1C[C@@H]2/C(=C(O)\C=C\c3ccccc3)C(=O)C=C[C@@H]2O1
SNB-19 CNS
  growth: 58.7%
U251 CNS
  growth: 1.95% (active)
SK-MEL-5 melanoma
  growth: 39.7%
UACC-62 melanoma
  growth: -50.7% (active)
LOX IMVI melanoma
  growth: -68% (active)
SK-MEL-28 melanoma
  growth: -23.7% (active)
SK-MEL-2 melanoma
  growth: -35% (active)
EKVX NSCLC
  growth: 25.6%
SN12C renal
  growth: -21.8% (active)
UO-31 renal
  growth: -85.9% (active)
TK-10 renal
  growth: 3.39% (active)
ACHN renal
  growth: -17.7% (active)
CCRF-CEM leukemia
  growth: 12.5%
MOLT-4 leukemia
  growth: 6.97% (active)
SR leukemia
  growth: 10.2%

## N#CCCCCCn1c2ccccc2c2c3c(c4c5ccccc5[nH]c4c21)C(=O)N(O)C3=O
SNB-75 CNS
  growth: 29.4%
U251 CNS
  growth: -46.2% (active)
PC-3 prostate
  growth: -3.49% (active)
SK-MEL-5 melanoma
  growth: -97% (active)
UACC-62 melanoma
  growth: -35.7% (active)
LOX IMVI melanoma
  growth: -81% (active)
SK-MEL-28 melanoma
  growth: -2.36% (active)
SK-MEL-2 melanoma
  growth: 3.52% (active)
SN12C renal
  growth: 6.13% (active)
UO-31 renal
  growth: -44.9% (active)
TK-10 renal
  growth: 22%
ACHN renal
  growth: -81.6% (active)
CAKI-1 renal
  growth: -59.9% (active)
A498 renal
  growth: -76.3% (active)
MOLT-4 leukemia
  growth: -21.3% (active)
SR leukemia
  growth: -9.51% (active)

## O=C1CC(=O)N(c2ccccc2)O1
SNB-75 CNS
  growth: 85%
SNB-19 CNS
  growth: 110%
U251 CNS
  growth: 104%
SK-MEL-5 melanoma
  growth: 97.6%
UACC-62 melanoma
  growth: 93.9%
LOX IMVI melanoma
  growth: 89.5%
SK-MEL-28 melanoma
  growth: 107%
EKVX NSCLC
  growth: 108%
SN12C renal
  growth: 94.9%
UO-31 renal
  growth: 61.7%
TK-10 renal
  growth: 122%
ACHN renal
  growth: 97.4%
A498 renal
  growth: 94.6%
SR leukemia
  growth: 110%

## CCCOc1ccc2c(c1)CC[C@@H]1[C@@H]2CC[C@@]2(C)[C@H]1CC[C@]2(C)O
SNB-75 CNS
  growth: 73.4%
SNB-19 CNS
  growth: 94.3%
U251 CNS
  growth: 72%
UACC-62 melanoma
  growth: 95.8%
LOX IMVI melanoma
  growth: 65%
EKVX NSCLC
  growth: 80%
SN12C renal
  growth: 82.7%
UO-31 renal
  growth: 69.9%
TK-10 renal
  growth: 69.3%
CAKI-1 renal
  growth: 62.3%
A498 renal
  growth: 114%
CCRF-CEM leukemia
  growth: 72.8%
MOLT-4 leukemia
  growth: 75.9%
SR leukemia
  growth: 73%
